Source: PubChem (National Center for Advancing Translational Sciences (NCATS))
PINK1 expr mod: modulators of PINK1 expression. PINK1 immunofluorescence, high-content cytometry, 24 h. Potency, µM (doses to about 76.6 µM), for inactives: at the top dose activation (PINK1 increase), most hits filed as activators. hit rate 0.2% among 410,000. AID 624263; active = well fitted activation curve with a large enough effect; inconclusive = small, poorly fitted or top-dose-only effect; cell line not stated here; note: potency is the fitted concentration of half-maximal effect; % of control where 0% means no effect; nearly all actives have a fitted effect of over 65% in size
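PINK1 protein level read as immunofluorescence by microplate cytometer in a fixed, stained stable cell line after 24 h exposure to five compound concentrations, with CCCP as control.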
ATXN2 expr inh: inhibitors of ATXN2 expression | HEK-293 ATXN2-luciferase reporter, luminescence, 24 h | hit rate 0.72% among 360,000 | Potency, µM (highest dose often 57 µM), inactives show top-dose activity change, negative = inhibition, hits mostly inhibitors; note: potency is the fitted concentration of half-maximal effect; % is set by controls: 0 for no effect and ±100 for the full control effect; nearly all actives have a fitted effect of over 55% in size
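ATXN2-luciferase reporter cells (luciferase flanked by upstream and downstream ATXN2 gene portions) were treated 24 h at 37 °C with compounds at up to 57 uM. SteadyGlo luminescence gave expression; GF-AFC fluorescence gave viability.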
MCF10A rerep: inducers of DNA re-replication in MCF 10A breast cells; Potency, µM (highest dose often 46.1 µM), for the others: at the highest dose activity, positive = re-replication, most hits filed as activators; MCF 10A DNA re-replication, Hoechst nuclear intensity, 48 h; hit rate 2.9% among 350,000; note: potency is the fitted concentration of half-maximal effect; % of control where 0% means no effect; nearly all actives have a fitted effect of over 50% in size
SW480 rereplic: induces DNA re-replication in SW480 colon adenocarcinoma cells; hit rate 1.8% among 340,000; Potency, µM (highest dose often 46.1 µM), for the others: at the highest dose re-replication activation, actives largely listed as activators; AID 624297; SW480 DNA re-replication, Hoechst DNA content imaging, 48 h; note: potency is the fitted concentration of half-maximal effect; % of control where 0% means no effect; nearly all actives have a fitted effect of over 55% in size
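Hoechst fluorescence of nuclei (405 nm excitation, 500-530 nm emission) measured by plate-scanning imager after 48 hr compound exposure at 37 C; re-replication scored as increased number of nuclei with elevated intensity.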
ATXN viability: cell viability loss in ATXN counter-screen; Potency, µM (series often up to 56.7 µM), actives largely listed as cytotoxic; S2 cells (HEK-293 line with an ATXN2-luciferase reporter) viability, CellTiter-Fluor protease fluorescence, 24 h; hit rate 0.49% among 400,000; note: potency is the fitted concentration of half-maximal effect; nearly all actives have a fitted effect of over 40% in size
IL-1B inflam inh: inflammasome signaling inhibition, IL-1 beta readout; AID 743279; THP-1 LPS/ATP IL-1B secretion, AlphaLISA, 16 h; stronger effect = lower value; hit rate 4.7% among 360,000; activity change, % at 57.5 µM; in the data active = activity change below about -50%; inconclusive = mostly about -30% to -49%; note: % is set by controls: 0 for no effect and ±100 for the full control effect
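Secreted IL-1B measured by AlphaLISA bead assay after 16 h compound exposure of THP-1 cells; compounds (final up to 57.5 uM) added 1 h before LPS (250 ng/mL) and ATP (1.25 mM) stimulation; lower signal means less secretion.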
* = called active by the depositor; i = inactive; ? = inconclusive; . = not tested or not shown; ! = not active in a repeat; [ ] = remark or other dose. Shown are actives, neighbours in structure and some others; about 7.1% of the full set was active somewhere. Unless noted, calls come from the whole dose curve; as a rule, active = well fitted curve in the direction sought with a large enough effect; inconclusive = small, poorly fitted or top-dose-only effect, or another doubt; inactive = no such curve, though single readings can be large; an effect the other way counts as inactive or inconclusive.

SMILES	PINK1 expr mod	ATXN2 expr inh	MCF10A rerep	SW480 rereplic	ATXN viability	IL-1B inflam inh
CC(C)C(=O)N1CCN(c2ccc(NC(=O)c3cccs3)cc2Cl)CC1	2%	-17%	4%	-27%	?	-83*
COc1ccc(CCNC(=O)c2cc3c(=O)n4ccccc4nc3n(C3CCCCC3)c2=N)cc1	?	-2%	?	2.3µM*	?	3
CCOc1ccc(Cl)cc1C1=CC(=O)C[C@H](c2ccc(OC)cc2)C1	4%	-10%	?	3.7µM*	i	74
Cc1ccc(Cc2nc3ccccc3nc2SCC(=O)N2CCCCC2)cc1	1%	.	.	.	.	.
Cc1cc(C)n(CC(O)Cn2c3ccc(Br)cc3c3cc(Br)ccc32)c(=O)n1 (centres undefined)	-6%[38.3 µM]	?	17%	?	?	-68*
Cc1cc(C)cc(N(C(=O)CNC(=O)c2cccs2)C(C(=O)NC2CCCC2)c2cccnc2)c1 (centres undefined)	-1%[38.3 µM]	-1%	21µM*	0%	i	12
COC(=O)c1cc(NC(=O)C(C)c2ccc(CC(C)C)cc2)ccc1O (centres undefined)	-1%	0%	15µM*	?	i	-21
CCn1cc(C(=O)NCCc2ccc(Cl)cc2)c(=O)c2cc(S(=O)(=O)N3CCOCC3)ccc21	3%	11%	.	.	i	.
O=C(NCc1ccccc1F)C(=O)NCC(c1ccco1)S(=O)(=O)c1cccs1 (centres undefined)	0%	.	.	.	.	.
CCOC(=O)C1=C(COC(=O)c2cc(S(=O)(=O)N3CCOCC3)ccc2F)NC(=O)NC1C (centres undefined)	5%	-10%	6%	-8%	i	-95*
O=S(=O)(c1cccc(Cl)c1)c1nnn2c1nc(NC1CCCC1)c1sccc12	5%	-7%	.	.	i	.
c1ccc(NCc2nc3ccccc3n2CCOc2ccccc2)cc1	2%	34%	3%	.	i	-11
CC1(C(=O)NC(=S)NNC(=O)c2ccncc2)CCCCC1	3%	-27%	11%	9.2µM*	i	15
CC[N+]1(C)CCC(O)(c2ccc(OC)cc2)C(C(=O)c2ccc(OC)cc2)C1 (centres undefined)	-1%	?	4.6µM*	2.9µM*	?	-78*
CCOC(=O)CSc1nc2c(sc3ccccc32)c(=O)n1CCc1ccccc1	2%	-4%	.	.	i	.
Cc1cccc(NC(=S)NC2CC3CCCC(C2)N3Cc2cccs2)c1 (centres undefined)	-5%[38.3 µM]	-25%	9%	22%	?	-78*
Cc1ccc2nc(NC(=O)C3CCN(S(=O)(=O)c4cccnc4)CC3)sc2c1	5%	?	10%	0%	?	-16
O=c1nc2n(-c3ccccc3F)c3ccccc3cc-2c(=O)[nH]1	7%	8%	.	.	.	.
COc1ccc(NC(=O)Cn2ccn(-c3ccc(F)c(F)c3)c(=O)c2=O)cc1Cl	1%	.	.	.	.	.
CC(C)NC(=O)c1ccc2c3n(nc2c1)-c1ccc(Cl)cc1CO3	5%	31%	?	6%	i	-6
c1csc(-c2nc(NCC3CCCO3)c3ccccc3n2)c1 (centres undefined)	1%	-5%	8%	1%	i	-90*
CCn1cc(C(=O)N(C)c2ccc(C(C)C)cc2)c2cc(OC)c(OC)cc2c1=O	-1%	-27%	.	.	i	.
O=C(O)c1ccc(N/N=C/c2ccc(-c3ccccc3)cc2)cc1	?	66%[11.3 µM]	1.3µM*	21µM*	i	-17
O=C(CN1CCSc2ccccc21)N1CCCCC1	6%	10%	.	.	i	.
Cc1nc(N)nc(N)c1-c1ccc(Cl)c(Cl)c1	-1%	7.9µM*!	28%	13%	i	-11
SMILES	PINK1 expr mod	ATXN2 expr inh	MCF10A rerep	SW480 rereplic	ATXN viability	IL-1B inflam inh
Cc1nc(N2CCN(c3ccccn3)CC2)c2c(C)c(C(=O)Nc3ccc(F)cc3F)sc2n1	4%	?	?	?	?	-21
CCOc1c(O)ccc(/C=C2\SC(=S)NC2=O)c1[N+](=O)[O-]	-2%	22%	26µM*	26%	?	-16
N=c1c(C(=O)NCC2CCCO2)cc2c(=O)n3ccccc3nc2n1Cc1ccccc1 (centres undefined)	-2%	19%	3.7µM*	2.6µM*	.	-22
CCCCNC(=O)C(CC)Sc1nnc(-c2ccc(F)cc2)c(-c2ccc(F)cc2)n1 (centres undefined)	2%	.	.	.	.	.
O=C(Nc1ccc(F)cc1)C1CCN(S(=O)(=O)c2ccc3c(c2)CCCN3C(=O)C2CCC2)CC1	0%	?	.	.	i	.
COc1cc(NC(=O)c2ccc(C)cc2)ccc1NC(=O)c1cc2ccccc2o1	2%	?	24%	3%	i	25
CCCCCN(C(=O)CN1CCC(Cc2ccccc2)CC1)c1c(N)n(CCCC)c(=O)[nH]c1=O	0%	-25%	?	?	?	-78*
CC(=O)Nc1ccc(NC(=O)C(C)OC(=O)CCCc2c[nH]c3ccccc23)cc1 (centres undefined)	4%	34%	-10%	6.5µM*	i	18
C=CCn1cccc(/C=C/C(=O)c2ccc(C(C)(C)C)cc2)c1=S	-2%	25µM*	13µM*	?	.	-107*
COc1cccc(N2CC(NC(=O)COc3ccc4ccccc4c3)CC2=O)c1 (centres undefined)	1%	.	.	.	.	.
C=CCN1C(=O)C2(NNc3ccccc3O2)c2ccccc21 (centres undefined)	3%	-13%	?	0%	i	8
CCN(CC)CCNC(=O)c1ccc(NC(=O)c2ccccc2-c2ccc(C(F)(F)F)cc2)cc1	-4%	?	21µM*	?	i	-67*
Cc1ccc(NN2C(=O)C=C(c3ccc(Cl)cc3)C2=O)cc1	-6%	25µM*	15µM*	?	.	-103*
CC(C)(C)C1CCC2(CC1)C(C#N)=C(SCC(=O)Nc1ccccc1)NC(=O)C2C#N (centres undefined)	22µM*	?	9.2µM*	?	?	-13
CCOC(=O)c1sc(NC(=O)CSc2nc(C)cc(C)n2)c(C#N)c1C	11%[38.3 µM]	-13%	?	-1%	i	31
C=C(c1ccc(O)cc1)c1ccc(O)cc1	-2%	6%	?	0%	i	-59*
O=C(C[n+]1ccc2ccccc2c1)Nc1cc(C(F)(F)F)ccc1Cl	1%	-7%	-3%	?	i	-58*
O=C(CCc1nc2ccccc2c(=O)[nH]1)NCc1ccco1	3%	-11%	?	?	i	-3
Cc1ccccc1NC(=O)COC(=O)/C=C/c1cccc(C(F)(F)F)c1	-1%	-5%	0%	-13%	i	1
COC(=O)[C@]12CCCCC=C1N(Cc1ccc(Cl)cc1Cl)C(=O)[C@H](CC(=O)NCCCCc1ccccc1)C2	3%	-33%	.	.	?	-51*
CCc1ccc(/C=C2/Sc3ccccc3N(CC(=O)NCCCN3CCOCC3)C2=O)cc1	1%	.	?	?	?	-65*
CCn1c2ccc(F)cc2c2nnc(SCCN3CCCCC3)nc21	2%	-16%	15%	8%	i	?
CN1CCN(c2ccc(Nc3ccnc4cc(Cl)ccc34)cc2)CC1	-2%	3.5µM*	-4%	?	?	-90*
